Common to all, as to set-up: scale not given: direction of the effect not stated beside the values
The target in assay [1] is Protein translocase subunit SecA (Escherichia coli (strain K12)) (UniProt P10408). In words: Assay to Identify E. coli SecA ATPase Inhibitors. The assay is classed as functional. The following applies: 30 µM.
The target of assay [2] is T1, Ubiquitin-activating enzyme e1, putative (Leishmania donovani (strain BPK282A1)) (UniProt E9BSI1).
T1 sequence (whole entry): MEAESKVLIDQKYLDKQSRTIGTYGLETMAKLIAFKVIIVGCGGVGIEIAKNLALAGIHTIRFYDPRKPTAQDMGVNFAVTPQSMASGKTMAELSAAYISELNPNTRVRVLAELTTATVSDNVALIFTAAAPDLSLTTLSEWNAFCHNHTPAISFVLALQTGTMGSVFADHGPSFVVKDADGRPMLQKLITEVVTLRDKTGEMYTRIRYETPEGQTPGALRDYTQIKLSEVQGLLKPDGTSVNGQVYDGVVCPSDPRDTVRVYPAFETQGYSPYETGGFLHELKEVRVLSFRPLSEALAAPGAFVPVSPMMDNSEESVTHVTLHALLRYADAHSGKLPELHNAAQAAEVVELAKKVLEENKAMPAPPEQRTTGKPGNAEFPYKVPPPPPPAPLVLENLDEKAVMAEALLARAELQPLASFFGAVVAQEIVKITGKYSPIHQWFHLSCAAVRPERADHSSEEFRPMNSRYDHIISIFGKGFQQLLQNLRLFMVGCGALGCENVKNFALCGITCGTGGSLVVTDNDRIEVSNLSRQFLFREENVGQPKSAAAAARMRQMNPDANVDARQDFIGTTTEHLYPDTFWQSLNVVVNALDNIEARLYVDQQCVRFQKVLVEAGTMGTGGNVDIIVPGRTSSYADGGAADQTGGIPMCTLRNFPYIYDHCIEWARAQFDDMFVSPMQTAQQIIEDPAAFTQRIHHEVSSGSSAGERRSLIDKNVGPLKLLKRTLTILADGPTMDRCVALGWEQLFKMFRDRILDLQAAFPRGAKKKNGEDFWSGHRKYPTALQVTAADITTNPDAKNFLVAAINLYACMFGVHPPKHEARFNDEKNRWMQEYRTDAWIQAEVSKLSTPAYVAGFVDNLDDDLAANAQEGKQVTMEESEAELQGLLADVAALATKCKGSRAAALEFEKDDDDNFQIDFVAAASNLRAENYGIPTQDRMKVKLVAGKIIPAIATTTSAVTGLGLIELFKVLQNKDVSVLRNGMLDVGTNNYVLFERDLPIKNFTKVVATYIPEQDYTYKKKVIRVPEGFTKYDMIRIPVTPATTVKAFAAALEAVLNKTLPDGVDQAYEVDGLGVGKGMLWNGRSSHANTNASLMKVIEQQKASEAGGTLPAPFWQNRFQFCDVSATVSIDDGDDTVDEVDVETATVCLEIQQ
In words: Leishmania donovani Ubiquitin Activating Enzyme (LdE1). It is filed as functional. As to conditions: 30 µM.

The target in assay [3] is AMP-activated protein kinase, AMPK (Homo sapiens) (UniProt P54646+O43741+P54619+Q9UGJ0+Q9Y478+Q13131+Q9UGI9). In words: AMP-dependent Kinase enzyme assay. An in vitro enzyme assay that detects ADP turnover that is directly proportional to AMPK activity. This uses naive AMPK that is activated during the assay with MK-8722. It is filed as functional. As to conditions: 30 µM.

Assay [4] addresses Sialic acid-binding Ig-like lectin 9 (Homo sapiens) (UniProt Q9Y336). Nature of the assay: Hs-Siglec9 ALPHAscreen SOP 20170721. As to conditions: 10 µM.
For a further assay, the system named is Trypanosoma cruzi. Nature of the assay: Trypanosoma cruzi phosphomannomutase and mannose-1-phosphate guanylyltransferase assay. It is filed as functional. The following applies: 10 µM.
Assay [5] has as its target T2, Arginase-2, mitochondrial (Homo sapiens) (UniProt P78540).
T2 sequence (whole entry): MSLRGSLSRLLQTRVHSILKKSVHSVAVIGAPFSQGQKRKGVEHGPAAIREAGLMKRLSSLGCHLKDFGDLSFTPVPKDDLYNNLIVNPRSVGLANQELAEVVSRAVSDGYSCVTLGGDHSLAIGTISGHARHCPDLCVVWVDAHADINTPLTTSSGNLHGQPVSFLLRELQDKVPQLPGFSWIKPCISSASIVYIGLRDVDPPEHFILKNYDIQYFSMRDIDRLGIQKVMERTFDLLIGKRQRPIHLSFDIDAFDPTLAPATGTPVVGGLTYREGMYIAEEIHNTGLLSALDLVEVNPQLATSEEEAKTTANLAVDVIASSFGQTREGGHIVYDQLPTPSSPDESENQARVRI
In words: in vitro enzyme assay to detect the production of urea directly proportional to the activity of Arginase II. Also: in the data most compounds retested in dose-response had high values. It is filed as functional. The following applies: 33.3 µM.

For assay [6], the target named is T3, Proteasome subunit beta (Trypanosoma cruzi) (UniProt O96673).
T3 sequence (whole entry): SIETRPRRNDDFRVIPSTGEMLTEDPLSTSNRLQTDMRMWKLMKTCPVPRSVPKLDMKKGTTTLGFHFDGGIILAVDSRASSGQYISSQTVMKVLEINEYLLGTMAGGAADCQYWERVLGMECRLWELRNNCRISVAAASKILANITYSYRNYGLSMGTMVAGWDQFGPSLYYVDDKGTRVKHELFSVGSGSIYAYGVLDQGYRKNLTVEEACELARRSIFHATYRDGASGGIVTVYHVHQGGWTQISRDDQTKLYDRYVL
In words: Trypanosoma cruzi proteasome chymotrypsin-like activity (TcProtChymo) assay. Also: in the data most compounds retested in dose-response had high values. The assay is classed as functional. The following applies: 9.37 µM.

A further assay is filed under the species Homo sapiens. Nature of the assay: To identify inhibition of the IFN signalling (Jak-Stat) pathway via expression of an eGFP reporter gene under the control of an IFN-stimulated response element (ISRE) containing MxA promoter. The assay is classed as functional. As to conditions: 30 µM.
Assay [7] deals with T4, Tyrosyl-tRNA synthetase, putative (Trypanosoma cruzi (strain CL Brener)) (UniProt Q4DSP6).
T4 sequence (whole entry): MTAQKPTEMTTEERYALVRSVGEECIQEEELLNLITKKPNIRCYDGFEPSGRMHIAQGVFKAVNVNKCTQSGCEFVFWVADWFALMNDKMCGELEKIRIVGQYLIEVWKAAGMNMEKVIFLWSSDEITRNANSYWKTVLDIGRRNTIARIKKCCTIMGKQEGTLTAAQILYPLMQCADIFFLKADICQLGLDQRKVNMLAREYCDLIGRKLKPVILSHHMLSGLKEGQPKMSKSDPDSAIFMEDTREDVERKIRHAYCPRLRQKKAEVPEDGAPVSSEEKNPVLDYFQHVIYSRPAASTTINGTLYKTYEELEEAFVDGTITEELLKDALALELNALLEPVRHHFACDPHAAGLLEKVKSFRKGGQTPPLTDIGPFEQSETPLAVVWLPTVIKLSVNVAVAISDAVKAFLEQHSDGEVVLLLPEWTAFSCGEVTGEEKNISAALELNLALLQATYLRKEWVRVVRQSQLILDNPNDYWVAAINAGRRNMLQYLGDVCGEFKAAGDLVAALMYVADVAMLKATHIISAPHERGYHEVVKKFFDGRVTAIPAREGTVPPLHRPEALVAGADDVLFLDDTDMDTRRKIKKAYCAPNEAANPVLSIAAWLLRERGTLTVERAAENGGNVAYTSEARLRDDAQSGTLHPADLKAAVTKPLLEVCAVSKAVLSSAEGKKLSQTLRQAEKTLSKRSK
Nature of the assay: Trypanosoma cruzi tyrosyl tRNA synthetase (TcYRS) _High Tyrosine SOP. Also: in the data most compounds retested in dose-response had high values. The assay is classed as functional. As to conditions: 30 µM.

Assay [8] addresses T4, Tyrosyl-tRNA synthetase, putative (Trypanosoma cruzi (strain CL Brener)). Nature of the assay: Trypanosoma cruzi tyrosyl tRNA synthetase (TcYRS) SOP. It is filed as functional. As to conditions: 30 µM.
For assay [9], the target named is Chromo domain-containing protein 1 (Saccharomyces cerevisiae (strain ATCC 204508 / S288c) (Baker's yeast)) (UniProt P32657). In words: ScCHD-1 Enzyme Inhibition Assay. Also: in the data most compounds retested in dose-response had high values. The assay is classed as functional. The following applies: 30 µM.
Chain of Chromo domain-containing protein 1 (Saccharomyces cerevisiae (strain ATCC 204508 / S288c) (Baker's yeast)) (P32657 whole entry, the tested form may be a part): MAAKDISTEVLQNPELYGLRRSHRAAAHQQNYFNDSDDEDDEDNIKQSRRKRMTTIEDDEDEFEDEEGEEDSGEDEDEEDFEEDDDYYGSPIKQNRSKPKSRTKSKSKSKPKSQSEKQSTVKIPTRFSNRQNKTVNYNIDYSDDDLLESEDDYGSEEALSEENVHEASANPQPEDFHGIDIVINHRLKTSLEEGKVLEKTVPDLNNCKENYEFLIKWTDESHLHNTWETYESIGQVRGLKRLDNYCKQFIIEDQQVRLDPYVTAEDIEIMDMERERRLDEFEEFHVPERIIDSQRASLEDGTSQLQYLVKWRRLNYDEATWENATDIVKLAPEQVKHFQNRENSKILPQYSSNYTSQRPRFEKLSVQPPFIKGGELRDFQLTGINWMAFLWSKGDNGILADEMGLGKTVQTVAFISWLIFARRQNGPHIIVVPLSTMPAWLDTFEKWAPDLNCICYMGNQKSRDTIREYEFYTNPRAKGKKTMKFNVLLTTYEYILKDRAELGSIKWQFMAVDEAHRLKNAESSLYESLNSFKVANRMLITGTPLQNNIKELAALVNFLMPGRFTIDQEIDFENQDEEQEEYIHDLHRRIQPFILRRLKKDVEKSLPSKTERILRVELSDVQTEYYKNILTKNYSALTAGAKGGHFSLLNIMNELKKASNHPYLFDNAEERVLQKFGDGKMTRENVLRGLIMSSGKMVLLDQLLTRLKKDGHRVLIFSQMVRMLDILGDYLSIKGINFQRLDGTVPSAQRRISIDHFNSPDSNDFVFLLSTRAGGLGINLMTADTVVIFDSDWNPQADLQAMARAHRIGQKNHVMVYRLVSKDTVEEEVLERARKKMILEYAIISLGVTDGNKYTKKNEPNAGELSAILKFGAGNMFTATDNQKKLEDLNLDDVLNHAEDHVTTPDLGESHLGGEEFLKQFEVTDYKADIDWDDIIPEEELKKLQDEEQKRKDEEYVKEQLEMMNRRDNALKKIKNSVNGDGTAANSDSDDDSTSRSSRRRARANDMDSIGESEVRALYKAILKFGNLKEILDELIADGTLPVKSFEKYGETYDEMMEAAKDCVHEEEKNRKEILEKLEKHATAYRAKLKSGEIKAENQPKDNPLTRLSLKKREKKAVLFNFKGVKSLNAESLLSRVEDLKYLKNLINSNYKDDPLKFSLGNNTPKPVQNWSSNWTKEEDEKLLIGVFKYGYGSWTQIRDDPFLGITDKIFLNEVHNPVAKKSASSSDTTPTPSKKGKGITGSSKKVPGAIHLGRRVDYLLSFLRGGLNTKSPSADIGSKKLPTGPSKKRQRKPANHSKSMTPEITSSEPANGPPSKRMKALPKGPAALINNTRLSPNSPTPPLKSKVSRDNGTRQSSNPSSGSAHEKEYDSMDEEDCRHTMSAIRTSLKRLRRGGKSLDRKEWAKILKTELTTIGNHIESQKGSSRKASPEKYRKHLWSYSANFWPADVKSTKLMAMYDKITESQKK
In the next assay the test system is N/A. In words: Trypanosoma cruzi proteasome luciferase counter-screen. The assay is classed as functional. As to conditions: 9.37 µM. On the technique in general: The purpose of a counterscreen is to sort out artefacts and off-target activity.

Experimental findings from ChEMBL document CHEMBL3988442, “University of Dundee, Small-Polar-MMV Screening Library” (2021) are described below.

The structures appear in SMILES notation. Where “and” joins values, the source holds several entries; their conditions need not be identical. Identical values can stand only once. For some of these results: Measured potencies and affinities stand elsewhere.

Chain of Sialic acid-binding Ig-like lectin 9 (Homo sapiens) (Q9Y336 whole entry): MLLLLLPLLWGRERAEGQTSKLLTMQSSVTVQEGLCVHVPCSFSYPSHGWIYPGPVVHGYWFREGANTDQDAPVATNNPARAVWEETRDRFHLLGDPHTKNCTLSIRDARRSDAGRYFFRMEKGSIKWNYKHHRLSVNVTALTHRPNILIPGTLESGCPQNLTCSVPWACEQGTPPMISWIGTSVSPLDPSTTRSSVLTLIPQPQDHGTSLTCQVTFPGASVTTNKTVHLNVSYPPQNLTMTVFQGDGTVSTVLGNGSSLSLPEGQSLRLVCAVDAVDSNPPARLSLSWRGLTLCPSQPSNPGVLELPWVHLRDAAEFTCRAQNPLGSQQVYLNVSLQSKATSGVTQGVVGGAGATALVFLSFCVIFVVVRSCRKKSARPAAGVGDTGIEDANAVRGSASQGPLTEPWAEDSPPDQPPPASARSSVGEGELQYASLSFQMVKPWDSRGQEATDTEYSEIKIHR
Chain of Protein translocase subunit SecA (Escherichia coli (strain K12)) (P10408 whole entry): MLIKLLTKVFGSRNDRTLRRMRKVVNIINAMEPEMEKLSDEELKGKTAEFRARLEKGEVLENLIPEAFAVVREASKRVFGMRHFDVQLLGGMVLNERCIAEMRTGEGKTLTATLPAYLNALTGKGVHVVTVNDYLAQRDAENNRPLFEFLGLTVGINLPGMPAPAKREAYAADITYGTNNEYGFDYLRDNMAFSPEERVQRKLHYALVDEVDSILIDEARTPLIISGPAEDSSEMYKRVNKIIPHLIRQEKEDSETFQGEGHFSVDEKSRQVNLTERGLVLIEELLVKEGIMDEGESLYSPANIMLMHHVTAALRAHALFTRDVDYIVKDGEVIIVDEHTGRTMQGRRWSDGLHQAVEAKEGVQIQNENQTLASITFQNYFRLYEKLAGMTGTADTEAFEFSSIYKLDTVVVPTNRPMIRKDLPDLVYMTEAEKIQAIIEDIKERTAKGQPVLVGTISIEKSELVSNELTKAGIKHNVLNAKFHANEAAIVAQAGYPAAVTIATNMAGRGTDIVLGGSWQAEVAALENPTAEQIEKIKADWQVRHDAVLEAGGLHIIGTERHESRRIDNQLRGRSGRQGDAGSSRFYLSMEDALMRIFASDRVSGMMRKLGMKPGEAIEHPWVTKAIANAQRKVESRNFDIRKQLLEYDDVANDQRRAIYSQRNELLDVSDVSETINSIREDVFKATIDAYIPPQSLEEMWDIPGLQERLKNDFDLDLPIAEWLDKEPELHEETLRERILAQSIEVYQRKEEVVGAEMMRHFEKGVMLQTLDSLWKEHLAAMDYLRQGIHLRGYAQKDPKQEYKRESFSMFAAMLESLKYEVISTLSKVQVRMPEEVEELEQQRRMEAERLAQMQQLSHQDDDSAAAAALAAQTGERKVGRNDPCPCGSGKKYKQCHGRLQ

In the case of `c1cncc(OCC2CN(Cc3ccco3)Cc3nccn3C2)c1` (stereo unspecified), the Percent Effect in assay [1] was -1.62%; in assay [2], 21.9%; in assay [3], -8.03%; in assay [4] it was 11.2%; with Trypanosoma cruzi, 4.17%; in assay [5] it was 0%. For the same molecule, the Percent Effect in assay [6] is 16%; in the assay filed under Homo sapiens it was 6.3%; in assay [7], 10.4%; in assay [8] it was 23.5%; in assay [9], -9.31%.
Take `Cn1ncc2c(=O)[nH]c(CN(Cc3cccc(F)c3)C3CC3)nc21`: the Percent Effect in [1] was -4.78%; in assay [2] it was 15.6%; in assay [3] it was 1.73%; in assay [4] it was -0.0963%; in the assay on Trypanosoma cruzi, 8.05%; in assay [5] it was 3.92%. Further, the Percent Effect in assay [6] is 16.1%; in the assay filed under Homo sapiens, -5.95%; in assay [7] it was 8.74%; in [8], 24.4%; in [9], -7.35%.
For the molecule `Cc1cnn(C2CCCN(C(=O)CCc3nccs3)C2)c1` (stereo unspecified), the Percent Effect is -2.71% in assay [1]; 16.2% in assay [2]; -1.11% in assay [3]; 0.709% in assay [4]; -8.4% in the assay on Trypanosoma cruzi; 1.2% in [5]. The Percent Effect in assay [6] was 17.3%; in the assay filed under Homo sapiens, 16.1%; in assay [7], 2.46%; in [8], 3.7%; in assay [9] it was -3.34%.
For `CN(Cc1cc[nH]n1)C(=O)c1cccc(CCC(C)(C)O)c1`, the Percent Effect was -4.29% in assay [1]; -2.67% in assay [2]; 0.5% in assay [3]; 1.39% in assay [4]; -5.16% in the assay on Trypanosoma cruzi; -0.521% in assay [5]. The Percent Effect was 6.9% and 8.45% in the assay on N/A; -13.1% in the assay listed under Homo sapiens; 0.546% in [7]; 3.7% in assay [8]; -5.03% in assay [9].
`Cc1nn(C)c(C)c1C1COCCN1C(=O)c1n[nH]c2ccccc12` (stereo unspecified): the Percent Effect in assay [1] is -1.74%; in assay [2], 18.2%; in [3], 2.92%; in [4], -4.32%; in the assay on Trypanosoma cruzi, 6.74%; in assay [5], -0.712%. The Percent Effect with N/A was 17.2% and 17.5%; in the assay filed under Homo sapiens it was -8.49%; in assay [7], 5.83%; in [8], 21.9%; in [9] it was -7.82%.
For `NCC1CN(c2nc(-c3ccccc3)nc3c2CCNCC3)CCO1` (stereo unspecified), the Percent Effect is -3.14% in assay [1]; 2.74% in [2]; -7.79% in [3]; 3.51% in assay [4]; 9.32% in the assay with Trypanosoma cruzi; 0.798% in assay [5]. Also, the Percent Effect was -1.11% in assay [6]; 4.88% in the assay listed under Homo sapiens; 24% in [7]; 28.4% in [8]; 0.577% in assay [9].
As to `Cc1cccc(CC(=O)NCCCOC(C)C)c1`, the Percent Effect is -0.872% in [1]; 18.2% in assay [2]; 0.619% in [3]; -8.05% in [4]; -3.75% with Trypanosoma cruzi; 0.712% in assay [5]. Further, the Percent Effect is 9.8% in assay [6]; 27.8% in the assay listed under Homo sapiens; 9.71% in assay [7]; 19.5% in assay [8]; -7.62% in assay [9].
`CS(=O)(=O)N1CCCCCC1C1CCN(c2ncccc2C#N)CC1` (stereo unspecified): the Percent Effect was -0.308% in assay [1]; -5.26% in assay [2]; 9.82% in [3]; 3.04% in assay [4]; 6.58% in the assay with Trypanosoma cruzi; 0% in [5]. Moreover, the Percent Effect was -0.668% in assay [6]; -7.75% in the assay filed under Homo sapiens; 0.49% in assay [7]; 0% in assay [8]; 2.11% in assay [9].
`CNS(=O)(=O)Cc1ccc(CNc2cncc(-n3cccn3)n2)cc1`: the Percent Effect in assay [1] was -1.63%; in assay [2] it was 18.2%; in [3], 3.34%; in assay [4], 6.42%; in the assay on Trypanosoma cruzi it was 5.24%; in assay [5], 0%. For the same molecule, the Percent Effect in the assay on N/A was 16.1% and 14.8%; in the assay listed under Homo sapiens, 18.8%; in [7], 7.77%; in assay [8] it was 24.4%; in [9] it was -12.2%.
As for `CN(C)C(=O)[C@@H]1CCO[C@@H]2CCN(CCc3ccccc3)C[C@@H]21`, the Percent Effect is -1.12% in assay [1]; 10.8% in assay [2]; -3.68% in assay [3]; 0.659% in [4]; 2.15% in the assay on Trypanosoma cruzi; 38.8% in assay [5]. Besides, the Percent Effect is 9.21% in [6]; 0.342% in the assay listed under Homo sapiens; -4.95% in assay [7]; 15.8% in [8]; -6.78% in [9].
As to `O=C(c1cc(Cl)c2c(c1)OCO2)N1CCN(c2ccccn2)CC1`, the Percent Effect is -2.8% in assay [1]; 5.48% in assay [2]; -6.15% in assay [3]; 5.68% in [4]; 1.37% in the assay with Trypanosoma cruzi; 3.64% in assay [5]. Also, the Percent Effect was 16.1% in assay [6]; 14.1% in the assay listed under Homo sapiens; 7.53% in assay [7]; 15% in assay [8]; -12.5% in assay [9].
